Assay [1] in a line: NCI Yeast Anticancer Drug Screen. Data for the rad50 strain (AID 155).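 Further: 0% = growth of vehicle-only cultures of the same strain.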 As to conditions: S. cerevisiae rad50 strain growth inhibition, stronger effect = higher value. In a few lines: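 Vehicle-treated cultures provide the reference for the growth inhibition reported for compound-exposed, repair-deficient yeast.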
Assay [2] is described as follows: NCI Yeast Anticancer Drug Screen. Data for the mec2-1 strain (AID 157). The following applies: S. cerevisiae mec2-1 strain, stronger effect = higher value. In a few lines:
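Each compound was tested on mec2-1 yeast, a strain altered in DNA damage repair or cell cycle control. Growth inhibition is reported relative to vehicle.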

The nature of assay [3]: NCI Yeast Anticancer Drug Screen. Data for the sgs1 mgt1 strain (AID 161).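 Further: 0% = growth of cultures given vehicle only.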 The following applies: S. cerevisiae sgs1 mgt1 strain, stronger effect = higher value. In a few lines: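 Inhibition of yeast growth, normalised to vehicle-treated controls, is reported for a strain bearing genetic alterations in DNA damage repair.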
A short description of assay [4]: NCI Yeast Anticancer Drug Screen. Data for the cln2 rad14 strain (AID 165).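 Further: 0% = growth equal to vehicle treated cultures.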 As to conditions: S. cerevisiae cln2 rad14 strain, stronger effect = higher value. In a few lines:
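Test compounds were added to cln2 rad14 yeast cultures; inhibition of growth was then determined by comparison with vehicle treatment.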

Assay [5] can be described thus: NCI Yeast Anticancer Drug Screen. Data for the bub3 strain (AID 167). The following applies: S. cerevisiae bub3 mutant strain, stronger effect = higher value. In a few lines:
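Mutant yeast screening strain plus compound; vehicle-treated cultures serve as the 0% inhibition reference.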

Assay [6] can be described thus: NCI Yeast Anticancer Drug Screen. Data for the mlh1 rad18 strain (AID 175). As to conditions: S. cerevisiae mlh1 rad18 strain growth inhibition, stronger effect = higher value. In a few lines:
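Inhibition values reflect reduced growth of mutant yeast versus vehicle-treated controls following compound exposure; the mutations affect DNA damage repair.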

Setting [7] is: at 5.0 µM (retest, dose inferred, filed as 0.5).
Setting [8] is: at 50.0 µM (retest, dose inferred, filed as 5.0).

SMILES strings stand for the structures. The panel holds about 79,000 compounds, 15% with a hit somewhere; the sample as a whole holds those more often. A number with no mark means an inactive call. Calls of active or inactive are those of the source. No stated cut-off is given here; in the data, active means growth inhibition above about 70%; inactive means the rest.

`COc1cccc(N2C(=O)C3CC(CC(C)(C)C)c4c([nH]c5ccccc45)C3C2=O)c1` (stereo not given): the growth inhibition in assay [1] (setting [7]) was 10%; in assay [1] (setting [8]), 33%; in assay [1] (at 50.0 µM), 33.6%; in assay [2] (setting [7]) it was 10%; in assay [2] (setting [8]), 22%; in assay [2] (at 50.0 µM), 27.6%. Besides, the growth inhibition is 13% in assay [3] (setting [7]); 20% in assay [3] (setting [8]); 35.9% in assay [3] (at 50.0 µM); -4% in assay [4] (setting [7]); 33% in assay [4] (setting [8]); 19.7% in assay [4] (at 50.0 µM). Besides, the growth inhibition is 13% in assay [5] (setting [7]); 11% in assay [5] (setting [8]); 63.4% in assay [5] (at 50.0 µM); 8% in assay [6] (setting [7]); 30% in assay [6] (setting [8]); 23.3% in assay [6] (at 50.0 µM).

Consider `Cn1c(N)c(N=Nc2ccc(S(N)(=O)=O)cc2)c(=O)n(C)c1=O`, for which the growth inhibition in assay [1] (setting [7]) is 0%; in assay [1] (setting [8]) it was 24%; in assay [1] (at 50.0 µM), -23.8%; in assay [2] (setting [7]), 22%; in assay [2] (setting [8]), -4%; in assay [2] (at 50.0 µM), -6.75%. For the same compound, the growth inhibition in assay [3] (setting [7]) is 7%; in assay [3] (setting [8]), 10%; in assay [3] (at 50.0 µM), -36.8%; in assay [4] (setting [7]) it was 27%; in assay [4] (setting [8]) it was 8%; in assay [4] (at 50.0 µM), 28.7%. Further, the growth inhibition is 6% in assay [5] (setting [7]); 9% in assay [5] (setting [8]); -44.8% in assay [5] (at 50.0 µM); 5% in assay [6] (setting [7]); 10% in assay [6] (setting [8]); -9.4% in assay [6] (at 50.0 µM).

As to `Cc1ccnc2c1ccc1c(C)ccnc12`, the growth inhibition in assay [1] (setting [7]) is 10%; in assay [1] (setting [8]) it was 98% (active); in assay [1] (at 50.0 µM) it was 99% (active); in assay [2] (setting [7]), -17%; in assay [2] (setting [8]), 99% (active); in assay [2] (at 50.0 µM), 99.1% (active). For the same compound, the growth inhibition is 14% in assay [3] (setting [7]); 99% (active) in assay [3] (setting [8]); 99.2% (active) in assay [3] (at 50.0 µM); -21% in assay [4] (setting [7]); 97% (active) in assay [4] (setting [8]); 98.5% (active) in assay [4] (at 50.0 µM). The growth inhibition in assay [5] (setting [7]) is -25%; in assay [5] (setting [8]) it was 98% (active); in assay [5] (at 50.0 µM) it was 99.1% (active); in assay [6] (setting [7]) it was 1%; in assay [6] (setting [8]), 98% (active); in assay [6] (at 50.0 µM), 99% (active).

In the case of `NC(CCCNc1nc(O)cc(=O)[nH]1)C(=O)O` (stereo not given), the growth inhibition in assay [1] (setting [7]) was -166%; in assay [1] (setting [8]), -176%; in assay [1] (at 50.0 µM), 18.2%; in assay [2] (setting [7]), -51%; in assay [2] (setting [8]), -54%; in assay [2] (at 50.0 µM) it was 13.4%. For the same compound, the growth inhibition is -66% in assay [3] (setting [7]); -68% in assay [3] (setting [8]); 7.3% in assay [3] (at 50.0 µM); -63% in assay [4] (setting [7]); -80% in assay [4] (setting [8]); 66% in assay [4] (at 50.0 µM). The growth inhibition in assay [5] (setting [7]) is -68%; in assay [5] (setting [8]), -73%; in assay [5] (at 50.0 µM), 0.7%; in assay [6] (setting [7]), -127%; in assay [6] (setting [8]), -125%; in assay [6] (at 50.0 µM) it was -5%.

Turning to `ClC1=C(Cl)C2c3ccccc3C1c1ccccc12`, the growth inhibition in assay [1] (setting [7]) was -4%; in assay [1] (setting [8]), 97% (active); in assay [1] (at 50.0 µM), 93.6% (active); in assay [2] (setting [7]) it was 6%; in assay [2] (setting [8]) it was 97% (active); in assay [2] (at 50.0 µM), 76.2% (active). Further, the growth inhibition is 0% in assay [3] (setting [7]); 97% (active) in assay [3] (setting [8]); 95.7% (active) in assay [3] (at 50.0 µM); -4% in assay [4] (setting [7]); 97% (active) in assay [4] (setting [8]); 65.2% in assay [4] (at 50.0 µM). In addition, the growth inhibition in assay [5] (setting [7]) is -9%; in assay [5] (setting [8]), 98% (active); in assay [5] (at 50.0 µM), 47.9%; in assay [6] (setting [7]), -5%; in assay [6] (setting [8]), 97% (active); in assay [6] (at 50.0 µM), 95.7% (active).

As for `OC(CNc1ccnc2cc(Cl)ccc12)CNc1ccnc2cc(Cl)ccc12`, the growth inhibition in assay [1] (setting [7]) is -2%; in assay [1] (setting [8]), 34%; in assay [1] (at 50.0 µM) it was 40%; in assay [2] (setting [7]), 0%; in assay [2] (setting [8]), 31%; in assay [2] (at 50.0 µM) it was 23.1%. For the same compound, the growth inhibition was 0% in assay [3] (setting [7]); 46% in assay [3] (setting [8]); 15.6% in assay [3] (at 50.0 µM); -4% in assay [4] (setting [7]); 46% in assay [4] (setting [8]); -21.2% in assay [4] (at 50.0 µM). Moreover, the growth inhibition is -2% in assay [5] (setting [7]); 41% in assay [5] (setting [8]); 2.8% in assay [5] (at 50.0 µM); 2% in assay [6] (setting [7]); 60% in assay [6] (setting [8]); 85.7% (active) in assay [6] (at 50.0 µM).

On to `CCCN=Cc1cnc(C#N)c(N)n1`, for which the growth inhibition in assay [1] (setting [7]) was 4%; in assay [1] (setting [8]), 4%; in assay [1] (at 50.0 µM), 19%; in assay [2] (setting [7]), 4%; in assay [2] (setting [8]), 0%; in assay [2] (at 50.0 µM), -3.9%. The growth inhibition in assay [3] (setting [7]) was -1%; in assay [3] (setting [8]), 4%; in assay [3] (at 50.0 µM) it was 4.6%; in assay [4] (setting [7]), 1%; in assay [4] (setting [8]) it was 1%; in assay [4] (at 50.0 µM) it was 71.5% (active). In addition, the growth inhibition in assay [5] (setting [7]) is -2%; in assay [5] (setting [8]) it was -1%; in assay [5] (at 50.0 µM) it was 17.3%; in assay [6] (setting [7]) it was 11%; in assay [6] (setting [8]) it was 2%; in assay [6] (at 50.0 µM), 32.5%.

For `O=C1CC(c2ccccc2)C(=O)N2C(=O)CC(c3ccccc3)C(=O)N12` (stereo not given), the growth inhibition in assay [1] (setting [7]) was 1%; in assay [1] (setting [8]), 28%; in assay [1] (at 50.0 µM), 42.2%; in assay [2] (setting [7]), 2%; in assay [2] (setting [8]), 3%; in assay [2] (at 50.0 µM), 7.6%. Besides, the growth inhibition in assay [3] (setting [7]) is -5%; in assay [3] (setting [8]) it was 8%; in assay [3] (at 50.0 µM), 1.35%; in assay [4] (setting [7]), -5%; in assay [4] (setting [8]) it was -9%; in assay [4] (at 50.0 µM) it was -27.1%. Further, the growth inhibition in assay [5] (setting [7]) was 0%; in assay [5] (setting [8]) it was 28%; in assay [5] (at 50.0 µM), 71.5% (active); in assay [6] (setting [7]), 2%; in assay [6] (setting [8]) it was -7%; in assay [6] (at 50.0 µM), 45.8%.

Take `CC(C)c1ccc(S(=O)(=O)c2ccc([N+](=O)[O-])cc2[N+](=O)[O-])cc1`: the growth inhibition in assay [1] (setting [7]) was 98% (active); in assay [1] (setting [8]), 91% (active); in assay [1] (at 50.0 µM), 93.8% (active); in assay [2] (setting [7]), 100% (active); in assay [2] (setting [8]) it was 97% (active); in assay [2] (at 50.0 µM) it was 96.5% (active). Also, the growth inhibition in assay [3] (setting [7]) was 100% (active); in assay [3] (setting [8]), 97% (active); in assay [3] (at 50.0 µM), 96.8% (active); in assay [4] (setting [7]) it was 76% (active); in assay [4] (setting [8]), 94% (active); in assay [4] (at 50.0 µM), 94.5% (active). The growth inhibition was 95% (active) in assay [5] (setting [7]); 96% (active) in assay [5] (setting [8]); 96.2% (active) in assay [5] (at 50.0 µM); 99% (active) in assay [6] (setting [7]); 95% (active) in assay [6] (setting [8]); 96.2% (active) in assay [6] (at 50.0 µM).

Take `CCNc1ccc2c(c1)Cc1ccccc1-2`: the growth inhibition in assay [1] (setting [7]) was 45%; in assay [1] (setting [8]), 91% (active); in assay [1] (at 50.0 µM), 95.2% (active); in assay [2] (setting [7]), 4%; in assay [2] (setting [8]) it was 38%; in assay [2] (at 50.0 µM), 59.8%. For the same compound, the growth inhibition in assay [3] (setting [7]) is 62%; in assay [3] (setting [8]) it was 90% (active); in assay [3] (at 50.0 µM) it was 96% (active); in assay [4] (setting [7]), 3%; in assay [4] (setting [8]), 73% (active); in assay [4] (at 50.0 µM) it was 71.8% (active). In addition, the growth inhibition in assay [5] (setting [7]) is -11%; in assay [5] (setting [8]) it was 33%; in assay [5] (at 50.0 µM), 12.1%; in assay [6] (setting [7]) it was 27%; in assay [6] (setting [8]), 87% (active); in assay [6] (at 50.0 µM) it was 90.7% (active).

Source of the values: PubChem BioAssay (NCI).
